# According to paper PMC7819943, “Rice protein-binding microarrays: a tool to detect cis-acting elements near promoter regions in rice”:
# In all, about 68,000 sequences were measured (“fluorescence intensity (a.u.)”: median about 9,100, highest 2% from about 16,000 on). The sample holds the highest values, similar sequences and a random draw of the others, so the mix is not that of the screen.
# Molecular target: OsWRKY34 (Oryza sativa, UniProt Q0JBA9 1-250)
# Assay: protein-binding microarray (RPBM); PBS, 2% BSA, 51.3 ng/ul salmon testes DNA, 50 uM zinc acetate, 200 nM TF, 25 C, 1 h; high values mean tight binding
# Details: protein: recombinant; tags: N-terminal polyhistidine and DsRed monomer fusion (pET32a); label: CyDye5-dUTP incorporated in the synthesized complementary strand; 3' TTTTT single-stranded linker to array surface; dsDNA, one strand shown
# In short: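 Binding signal is reported as fluorescence intensity per feature (arbitrary units) from an Axon 4000B scanner. Incubation used 200 nM of each Ni–NTA-purified, N-terminally polyhistidine- and DsRed-fused transcription factor from E. coli BL21-CodonPlus on a double-stranded custom Agilent array for 1 h at 25 °C, with 50 µM zinc acetate in the buffer, followed by washing.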
# Chain of OsWRKY34 (Q0JBA9 entry or part of it): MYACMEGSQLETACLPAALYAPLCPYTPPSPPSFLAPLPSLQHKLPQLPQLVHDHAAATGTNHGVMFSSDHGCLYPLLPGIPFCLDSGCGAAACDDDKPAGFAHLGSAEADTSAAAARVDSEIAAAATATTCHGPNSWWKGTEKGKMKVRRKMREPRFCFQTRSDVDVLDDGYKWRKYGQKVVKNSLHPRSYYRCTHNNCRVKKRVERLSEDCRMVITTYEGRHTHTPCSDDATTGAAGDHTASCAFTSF
row,Sequence,binding signal
1,ATCATCGTTCACCCGCATTTCATCTACTTCAATCTACATTCGGAGTCACCTAGTGCAG,9810 fluorescence intensity (a.u.)
2,TACCTCCATATTTTAATGTATGACGCCGTTGACTTTTTATCGGAGTCACCTAGTGCAG,28900 fluorescence intensity (a.u.)
3,GCAATTGTTCAATATTTTTTTGTGTGTATGTGTTTTTTTTCGGAGTCACCTAGTGCAG,18200 fluorescence intensity (a.u.)
4,ATCTTTTCTCTTCTCGACTTCTCGTATGCCGCGTCCCGTCCGGAGTCACCTAGTGCAG,11100 fluorescence intensity (a.u.)
5,TTTTTTCTGTTTGTCCTCCATATATGTCAGCTCTAAAAATCGGAGTCACCTAGTGCAG,9300 fluorescence intensity (a.u.)
6,GTCCAGGTTGGTTTTCATGGGTCGAGTGGCATCAGATGGGCGGAGTCACCTAGTGCAG,10100 fluorescence intensity (a.u.)
7,GAGTTGGGTTGGAGTGGTTTGGATCGCTGCTTCACTAGGGCGGAGTCACCTAGTGCAG,27400 fluorescence intensity (a.u.)
8,CAGGACTGCGTGCTCCTTCTCGTTGTTCCTTACTCACCTTCGGAGTCACCTAGTGCAG,9560 fluorescence intensity (a.u.)
9,ACGGCGAGACGGTTTGCGGCGGCGGCGGTGGGGTTGGGATCGGAGTCACCTAGTGCAG,10600 fluorescence intensity (a.u.)
10,GGTTCTTCTGAGCGGGGCCGGGGCGGGGCGGCAGCTGGGGCGGAGTCACCTAGTGCAG,30000 fluorescence intensity (a.u.)
11,CTTAACGGCCCATTTATCTTGTCTCTCTGGCCCACCTGCACGGAGTCACCTAGTGCAG,12300 fluorescence intensity (a.u.)
12,CTGCGGCGAGAGGTGGGAGGCGGGGCGGTTGTACGTGTGCCGGAGTCACCTAGTGCAG,11000 fluorescence intensity (a.u.)
13,ACCTGTAAACTACCGTTGGATAAAAAATAAACGTATGAGACGGAGTCACCTAGTGCAG,63600 fluorescence intensity (a.u.)
14,TATCTTAGGGCATGTTTGGTTGTACGGATCGTACCTGACTCGGAGTCACCTAGTGCAG,9620 fluorescence intensity (a.u.)
15,CGGCGGCGGTGGTGGGGAGGAGGAGGGCCAGCGGCAGCAACGGAGTCACCTAGTGCAG,17500 fluorescence intensity (a.u.)
16,ATCTCCGGCGTTTTTCAACCGTATGGCAATGATCATCCTTCGGAGTCACCTAGTGCAG,11100 fluorescence intensity (a.u.)
17,CCACTCACTCTGTGTTTCACTTGCTGCCTTTCAGTTGCAACGGAGTCACCTAGTGCAG,8820 fluorescence intensity (a.u.)
18,ACGCTTGGTGGGGTGGGGTGGTGCTGGTGCCATGAACTGCCGGAGTCACCTAGTGCAG,22300 fluorescence intensity (a.u.)
19,CAGTTTTTGAGGTAGAAGGGTATCATTGTAATTTTGCATCCGGAGTCACCTAGTGCAG,8850 fluorescence intensity (a.u.)
20,TTTCCGTTCCTTTCTTTCCTTCTCGCGTTTGCGTGGTGGGCGGAGTCACCTAGTGCAG,10500 fluorescence intensity (a.u.)
21,TCGCCTATCTCTCTATCTCTTTCGCCACCGCTTGCCTCTCCGGAGTCACCTAGTGCAG,9030 fluorescence intensity (a.u.)

row,Sequence,binding signal
1,TTCGTGCACGCGGTCCATGCACCAGCCACCATTCCCTTCGCGGAGTCACCTAGTGCAG,8350 fluorescence intensity (a.u.)
2,ATGCTGAATTGGGTTGGGCTGGGGAGGAATTATAGACTATCGGAGTCACCTAGTGCAG,17500 fluorescence intensity (a.u.)
3,TTCCCACCGCTGCCGCTCGTCCCGTCTCACCGATCCCTCCCGGAGTCACCTAGTGCAG,10300 fluorescence intensity (a.u.)
4,AAGATCTCCCAGGCCTCGTGTTTTACGTCAACTGGTTGTACGGAGTCACCTAGTGCAG,8270 fluorescence intensity (a.u.)
5,TGGCTCTCTCGCTCCTATGTGGCTATGTCTGTCTACCTAACGGAGTCACCTAGTGCAG,10800 fluorescence intensity (a.u.)
6,TGGTGTTGTTGGTGTCGTCTTGTTCTTGTTTGTGTTTTCTCGGAGTCACCTAGTGCAG,15900 fluorescence intensity (a.u.)
7,ACTTTTTTTCTCAATCTGTGCTCTTTCACGTGTTTGACTTCGGAGTCACCTAGTGCAG,11400 fluorescence intensity (a.u.)
8,TTTTTCTCGTTTGCCGTGTCACCGCGTGAGTTGCGCGGGGCGGAGTCACCTAGTGCAG,11700 fluorescence intensity (a.u.)
9,CTGATCGAATACTCTAGCATTGCGATCTTTCCAAATTTGCCGGAGTCACCTAGTGCAG,8510 fluorescence intensity (a.u.)
10,GCGCGCGGGTGAGGAGGAGGAGGGGATGGGGAGGGGCCCGCGGAGTCACCTAGTGCAG,17700 fluorescence intensity (a.u.)
11,TCCAGTTTTGGTCTGGGTGATGTGTCATGTTCTGATTGGCCGGAGTCACCTAGTGCAG,8180 fluorescence intensity (a.u.)
12,AGTGTTAATCTTACTCCTTGTTGTATATTGCTAAGTTTTTCGGAGTCACCTAGTGCAG,12900 fluorescence intensity (a.u.)
13,AACTCAGTCTCAGCTCACATGATGCATCATCAGCCATGGCCGGAGTCACCTAGTGCAG,8200 fluorescence intensity (a.u.)
14,TGTTGATTTTTTAAAATATGTTTGACCGTTCGTCTTATTCCGGAGTCACCTAGTGCAG,10700 fluorescence intensity (a.u.)
15,TTGTTGTAAAGCTTATGGGTCTACTTTCATATGGTTTTGGCGGAGTCACCTAGTGCAG,64100 fluorescence intensity (a.u.)
16,TGAGTTTGTTTGCTGGGTTGGTTCGTGCGTTTTCTTGGATCGGAGTCACCTAGTGCAG,18800 fluorescence intensity (a.u.)
17,TGCGTTGACTTTATCTTCAAATTAATTATGTGCTAATAGGCGGAGTCACCTAGTGCAG,22300 fluorescence intensity (a.u.)
18,AACACCGTTCCTCCGCCGCGCCGTCATTGCCACCGGCCTCCGGAGTCACCTAGTGCAG,9730 fluorescence intensity (a.u.)
19,TAGCTTTGGCACCTTGCGCGCGCGTACACAGCCGCTTAAGCGGAGTCACCTAGTGCAG,8550 fluorescence intensity (a.u.)
20,CCACTGCATACCAACACCAACCACTGTACTAGCACTACTACGGAGTCACCTAGTGCAG,8980 fluorescence intensity (a.u.)
21,CATCGACTACCTGCCATTCTTCTACTCCAGGGTCTTCTCGCGGAGTCACCTAGTGCAG,9510 fluorescence intensity (a.u.)

row,Sequence,binding signal
1,CCCTGGTGTTTGGATTTGGTTGTTCCTCGCGATTGCATTTCGGAGTCACCTAGTGCAG,15600 fluorescence intensity (a.u.)
2,GCTTCGTTGGCTCCGTGAAACTGTCTCTCTCTCCCAACTCCGGAGTCACCTAGTGCAG,8030 fluorescence intensity (a.u.)
3,TCCGACATGCTGCCCTCGATCGAGCTCATCCATCGGCCCTCGGAGTCACCTAGTGCAG,9550 fluorescence intensity (a.u.)
4,TTCGAGCACATCTACTTCGCGCTCCCAAACTCCGTGGTGTCGGAGTCACCTAGTGCAG,8080 fluorescence intensity (a.u.)
5,TTCCACACAATGTGCTAAAAGTTTGACTTTTACACGTCCACGGAGTCACCTAGTGCAG,14500 fluorescence intensity (a.u.)
6,TCACCACCACCATCACAACCCAATCCCAATCCAAACCACCCGGAGTCACCTAGTGCAG,8530 fluorescence intensity (a.u.)
7,CCGTGTTGTCGTTCCTCCAAATTTGTACCGTTTTCCCTCTCGGAGTCACCTAGTGCAG,8770 fluorescence intensity (a.u.)
8,TCACCACTGCTGCTCTCGCTGCCGTCCTTGTTCTTCGCGCCGGAGTCACCTAGTGCAG,8110 fluorescence intensity (a.u.)
9,GATAGTTGAGGGGTCGAGATTTTTGGTATTGCGGATTGGGCGGAGTCACCTAGTGCAG,10400 fluorescence intensity (a.u.)
10,TGTTCTGGTTCGGATCTGAGCGGGTGTTGGGTGTTTTCAACGGAGTCACCTAGTGCAG,9230 fluorescence intensity (a.u.)
11,TTTGGGGATTTCTTTCTTATTTTTCTTTCCCTTTTTTTCCCGGAGTCACCTAGTGCAG,10900 fluorescence intensity (a.u.)
12,TAACACCCAACACTTACACTCTGGCATTTTGGAGGTCTTGCGGAGTCACCTAGTGCAG,8990 fluorescence intensity (a.u.)
13,ATCATATGAACACGTTATCTTTTTATTTTATACCGGTTCACGGAGTCACCTAGTGCAG,8840 fluorescence intensity (a.u.)
14,GGTTTGGTGGCGGAAAAGGTGGAGGCCTAGGTGGTGGTGGCGGAGTCACCTAGTGCAG,8660 fluorescence intensity (a.u.)
15,TCCTCCGAATCCCAATCTCTCGCAGTTCGTTCGAGGAGCTCGGAGTCACCTAGTGCAG,8540 fluorescence intensity (a.u.)
16,CTAGTGAGGGGCGGGCGGGCGGGCAAGGGGAGCGGATGGGCGGAGTCACCTAGTGCAG,19100 fluorescence intensity (a.u.)
17,GGGGTGGTTTTGGCTGAGCTGCTTGTGTCCTCTTCTTGCTCGGAGTCACCTAGTGCAG,18400 fluorescence intensity (a.u.)
18,CTCCTACTGCCTACCGCCGACGCAGAACTCCGTGGGTTACCGGAGTCACCTAGTGCAG,8210 fluorescence intensity (a.u.)
19,TATTTTAATGTATGACGCCGTTGACTTTTTAATCAATGTTCGGAGTCACCTAGTGCAG,29100 fluorescence intensity (a.u.)
20,ATGCACCACTGTTCCTGTCCTGGCTTTGCACAACATCCATCGGAGTCACCTAGTGCAG,13300 fluorescence intensity (a.u.)
21,GTGGTGGTGCGCGGCGGCGGCGGCGGGGAGGGGTGTGTGTCGGAGTCACCTAGTGCAG,24500 fluorescence intensity (a.u.)

row,Sequence,binding signal
1,GATGTGCCAATGGTTTCTTTCTCTTTCTTTCTCTTTAAAACGGAGTCACCTAGTGCAG,8910 fluorescence intensity (a.u.)
2,ATATATATATATATATATATATAGAGAGAGAGAGAGAGACCGGAGTCACCTAGTGCAG,8980 fluorescence intensity (a.u.)
3,TGGATACTTGGCGTTGGTGGGCTGGTTCTTATTGGATACGCGGAGTCACCTAGTGCAG,8120 fluorescence intensity (a.u.)
4,TTAGGGGTAGGCTAGAGATTGATTGGGGCTTATATGATAACGGAGTCACCTAGTGCAG,19700 fluorescence intensity (a.u.)
5,GTGAAGTGTGGTTTAAAAATGGTTGCCTGGTCACTTTATCCGGAGTCACCTAGTGCAG,9020 fluorescence intensity (a.u.)
6,TCTCAATTGCACCTCATTTAATCCTCATTTTTCATCTTTTCGGAGTCACCTAGTGCAG,11800 fluorescence intensity (a.u.)
7,CGGTGTACTACTTTTATATATGCAAACCTTTATTGCCTGACGGAGTCACCTAGTGCAG,10300 fluorescence intensity (a.u.)
8,ATAGGTAGATTGTTGGTGATGCTCTAAGGGTGGGTTTTGACGGAGTCACCTAGTGCAG,13400 fluorescence intensity (a.u.)
9,GTTTCATTGAGATGGTGTCGACGTGGCGGCGTTGACTTAGCGGAGTCACCTAGTGCAG,10700 fluorescence intensity (a.u.)
10,TTTTTGACTTTGACTTTTAATAGTAAAAAAATCAATTATGCGGAGTCACCTAGTGCAG,9900 fluorescence intensity (a.u.)
11,GATTTTTAGTGAATATAATGAAATTTCACAGGGGAGGGGCCGGAGTCACCTAGTGCAG,13400 fluorescence intensity (a.u.)
12,AGCTGAGGGGCGGCGGCGGCTGGCAAGGGGCGGCGGCGGCCGGAGTCACCTAGTGCAG,10900 fluorescence intensity (a.u.)
13,CACTTCTATTGGTTCTTTGTCTGGGAGTAGCAGCATAAGTCGGAGTCACCTAGTGCAG,8540 fluorescence intensity (a.u.)
14,GAAGGTTGCTGTTGCTTGTTGTTGGTAGTGTCTTGTGTGCCGGAGTCACCTAGTGCAG,9090 fluorescence intensity (a.u.)
15,AGACTTTATTTTTTCCCTGGGCTAAGGACTAGTCCCATATCGGAGTCACCTAGTGCAG,8980 fluorescence intensity (a.u.)
16,AGCCTACCAGCTGCACCGCAAATGCCGTGTACTGCTTTCTCGGAGTCACCTAGTGCAG,8340 fluorescence intensity (a.u.)
17,TGGGACTTTATTTGCACTGGTTTTGGGAGTTGAGGGACACCGGAGTCACCTAGTGCAG,8550 fluorescence intensity (a.u.)
18,TCTCTTCCTTGCTGTGGTGGCGGCGGGCGGGAGGGCGGCGCGGAGTCACCTAGTGCAG,35000 fluorescence intensity (a.u.)
19,GGCTGCCTGTGCATGGGAGGCGATGTGAGGGTGGGCAGGGCGGAGTCACCTAGTGCAG,9440 fluorescence intensity (a.u.)
20,GAACTTATTTTACTGCAATTGTTTGCATCACTTATTCTAACGGAGTCACCTAGTGCAG,9570 fluorescence intensity (a.u.)
21,TAGGTGGTGTTTGGTTTATGGATCAGGTGGGTTGGGTTGGCGGAGTCACCTAGTGCAG,8740 fluorescence intensity (a.u.)
